Assay outcomes deposited in PubChem BioAssay by several laboratories.
BJeLR lethal: BJeLR cell viability loss | inhibition, % (test concentration not listed) | 300,000 compounds, 0.17% hits | BJeLR (HRASV12) viability, CellTiter-Glo ATP luminescence, 48 h | AID 1554; in the data active means inhibition above about 50%; inconclusive means no clear call, values can overlap the other calls
Vc quorum ag: inducers of Vibrio cholerae quorum light production without autoinducers. 350,000 compounds, 0.16% hits. activation, % at 18.7 µM. V. cholerae BH1578 lux reporter, luminescence, 6 h; in the data active means activation mostly above about 9.7%, no sharp cut-off; inconclusive means no clear call, values can overlap the other calls; inactive means mostly below about 3.7%
Autofluor counter: flagged as autofluorescent in microsphere protease counterscreen; compound autofluorescence counterscreen, microsphere flow cytometry; hits give high values; fluorescence intensity (no concentration beside the values); 360,000 compounds, 3.1% hits; in the data active means fluorescence intensity above about 16000; inconclusive means no clear call, values can overlap the other calls
BoNT A protease: blocks Botulinum neurotoxin A light chain protease. multiplex microsphere protease substrate cleavage, flow cytometry. inhibition, % at 10 µM. 360,000 compounds, 0.17% hits. AID 588499; further: plate controls were buffer without enzyme for full effect and enzyme alone for no effect
Anthrax LF prot: blocks Bacillus anthracis lethal factor protease; 360,000 compounds, 0.12% hits; P15917; AID 588501; inhibition, % at 10 µM; multiplex microsphere protease cleavage assay, LF; further: plate controls were buffer without enzyme for full effect and enzyme alone for no effect
Target sequence (P15917 whole entry, looked up): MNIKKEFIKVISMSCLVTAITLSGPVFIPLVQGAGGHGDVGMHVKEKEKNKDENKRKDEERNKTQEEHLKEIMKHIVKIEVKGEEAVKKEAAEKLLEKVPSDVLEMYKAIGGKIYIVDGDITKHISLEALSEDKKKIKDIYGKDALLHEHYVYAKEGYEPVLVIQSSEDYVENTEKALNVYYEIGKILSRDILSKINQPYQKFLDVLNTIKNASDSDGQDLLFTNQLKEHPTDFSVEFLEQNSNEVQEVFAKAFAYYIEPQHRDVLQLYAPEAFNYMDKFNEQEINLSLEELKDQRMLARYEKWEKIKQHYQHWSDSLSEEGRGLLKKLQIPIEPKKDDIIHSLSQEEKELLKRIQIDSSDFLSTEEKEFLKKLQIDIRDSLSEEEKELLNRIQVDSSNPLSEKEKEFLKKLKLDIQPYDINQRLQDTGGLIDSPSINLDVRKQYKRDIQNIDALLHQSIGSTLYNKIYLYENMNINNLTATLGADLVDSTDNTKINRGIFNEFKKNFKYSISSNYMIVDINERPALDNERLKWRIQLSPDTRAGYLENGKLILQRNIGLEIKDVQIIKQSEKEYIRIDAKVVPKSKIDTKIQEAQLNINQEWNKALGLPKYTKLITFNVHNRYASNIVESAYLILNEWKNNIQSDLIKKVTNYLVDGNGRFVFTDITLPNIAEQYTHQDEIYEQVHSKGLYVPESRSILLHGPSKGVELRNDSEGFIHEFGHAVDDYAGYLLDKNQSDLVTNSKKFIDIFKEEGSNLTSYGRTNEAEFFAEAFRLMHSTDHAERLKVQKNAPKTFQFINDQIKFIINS
BoNT-F LC inh: inhibitors of Botulinum neurotoxin F light chain protease; Multiplex microsphere protease cleavage assay, flow cytometry; inhibition, % at 10 µM; 360,000 compounds, 0.22% hits; AID 588497; in the data active means inhibition above about 35%, passing the limit was not always enough; inconclusive means no clear call, values can overlap the other calls; further: plate controls were buffer without enzyme for full effect and enzyme alone for no effect
* marks the source's active call; other numbers are inactive results; i = inactive; ? = inconclusive; nt = no result shown. A selection: hits, their analogues and other compounds. The true share with any hit is near 3.7%. Unless noted, no stated cut-off is given here; in the data, active means inhibition above about 30%; inconclusive means no clear call, values can overlap the other calls; inactive means below that.

SMILES	BJeLR lethal	Vc quorum ag	Autofluor counter	BoNT A protease	Anthrax LF prot	BoNT-F LC inh
COc1ccc(N2CCN(c3oc(COc4ccccc4Cl)nc3C#N)CC2)cc1	-6	i	19893*	?	-10	-1
NC(=O)CSc1nnc(-c2ccc(S(=O)(=O)N3CCCC3)cc2)n1Cc1ccco1	4	i	19668*	4	0	3
CCc1ccc(NC(=O)CC2C(=O)Nc3c2c(=O)n(C)c(=O)n3C)cc1 (stereo not given)	-4	0	22007*	3	1	7
COc1cccc(NC(=O)CSCC(=O)O)c1	-8	i	17067*	-1	2	0
CCCc1nc2c(C)cc(Br)cn2c1Cc1ccccc1C(F)(F)F	nt	nt	8160	2	1	1
O=C(Cn1cnc2sc(-c3ccccc3)cc2c1=O)NCc1ccccc1	1	0	9905	0	0	-1
COc1ccc(CC(N)c2csc(NC(=O)C(c3ccccc3)c3ccccc3)n2)cc1 (stereo not given)	nt	0	4072	0	-8	-15
COC(=O)c1sc(=S)n(-c2cccc(Cl)c2)c1N	-2	0	26583*	-9	-2	-11
Cc1ccc(C(=O)O/N=C/c2c(N3CCOCC3)n(C)c3ccccc23)cc1	18	1	5928	-1	-10	-25
O=Cc1cc2ccccc2nc1SCc1ccc(Cl)c(Cl)c1	55*	0	2543	0	2	2
Cc1ccc(C23CC4CC(CC(NC(=O)NN)(C4)C2)C3)cc1	0	i	5549	2	0	5
O=c1c2ccccc2nc(-c2ccoc2)n1-c1ccccc1	4	-3	20668*	?	-1	-1
COc1cc(CN2CCc3c([nH]c4ccccc34)C2)cc(OC)c1	-3	i	18016*	11	2	-91
COC(=O)c1ccc2nc(-c3ccc(F)cc3)c(CC3CCCCC3)n2c1	nt	nt	7443	1	-3	5
Cc1cc(NCCCN2CCOCC2)n2nc(C)c(-c3ccccc3)c2n1	0	-3	2400	0	-4	-14
CCCOc1ccc(C(=O)NC(=S)Nc2nc(C)c(C(=O)N(C)C)s2)cc1	3	0	18538*	11	-21	15
O=C(CN1C(=O)CC(c2ccco2)Sc2ccccc21)NCc1ccc2c(c1)OCO2 (stereo not given)	0	-1	23277*	-3	-2	-3
CN1C(=O)NC(=O)[C@]2(Cc3ccccc3N3CCN(c4ccccc4)CC32)C1=O (stereo not given in full)	-2	i	16912*	-2	-2	-1
O=S1(=O)CCC(N2CCOCC2)C1 (stereo not given)	-3	0	23902*	?	-4	-4
NC(c1ccccc1)c1csc(Nc2ccc(C(=O)c3ccccc3)cc2)n1 (stereo not given)	nt	-1	3875	0	-4	-14
C=C(C)C1CC=C(C)/C(=N/NC(=O)c2ccc(NC(=O)CC)cc2)C1 (stereo not given)	-7	0	17225*	?	0	-8
CN(C)c1ccc(-c2nn3c(-c4ccc(Cl)cc4)nnc3s2)cc1	5	0	nt	nt	nt	nt
C=CCn1c(SCC(=O)Nc2ccccc2)nc2scc(-c3cccs3)c2c1=O	2	0	3568	0	-1	-11
COc1ccc(-c2coc3c(CN4CCOCC4)c(O)ccc3c2=O)cc1	11	13*	5727	-1	6	-6
Cc1cccc(NC(=O)c2c(O)c3ccccc3[nH]c2=O)c1	8	-1	3051	0	-1	-18
SMILES	BJeLR lethal	Vc quorum ag	Autofluor counter	BoNT A protease	Anthrax LF prot	BoNT-F LC inh
CCCCC1CCC(C(=O)Nc2ccc(S(=O)(=O)Nc3nccs3)cc2)CC1 (stereo not given)	18	-1	24211*	?	-2	-4
Cc1cc(NC(=O)c2csc([C@@H]3O[C@H](CO)[C@H](O)[C@H](O)[C@H]3O)n2)n(C)n1	nt	0	3626	0	-2	1
O=C(Nn1c(O)c(C=C2N=c3ccccc3=N2)sc1=S)c1cccc(Cl)c1	8	0	5573	55*	56*	55*
COc1ccc(CNCC(O)(c2ccc(Cl)cc2)c2ccc(Cl)cc2)cc1	-2	0	21174*	-2	-6	-16
Cc1ccc(NC(=O)c2cc(S(=O)(=O)N3CCC4(CC3)OCCO4)ccc2F)cc1	6	0	22105*	3	0	5
Cc1ccc(-c2nnc(SCc3nc4ccccc4[nH]3)n2Cc2ccco2)cc1	-11	0	10056	0	-1	-4
COC(=O)C1C2C=CC3(CN(Cc4ccco4)C(=O)C13)O2 (stereo not given)	-2	-9	5953	0	0	-8
CC1=CCC(C(=O)O)(C(=O)N/N=C/c2cccs2)C(c2ccc([N+](=O)[O-])cc2)C1 (stereo not given)	7	0	21132*	3	-5	4
O=C(OCC#CCSc1nnc(-c2ccccc2)o1)c1cccs1	-2	0	17034*	-2	-3	-3
O=C(NC1CCCCC1)c1ccc(S(=O)(=O)NCc2ccco2)cc1	-4	-6	21532*	2	-6	7
CCN1CNC(=S)N(c2cc(C)ccc2C)C1	0	i	21089*	?	-6	-4
COc1ccc(S(=O)(=O)Nc2cc(C(=O)NCCC(C)C)ccc2N2CCOCC2)cc1	-5	0	23444*	-1	0	-3
COc1ccc(-n2c(/C=C/c3ccc(O)cc3)nc3ccccc3c2=O)cc1	-11	0	nt	nt	nt	nt
O=C(c1ccco1)N1CCN(c2ncnc3scc(-c4ccc(Cl)cc4)c23)CC1	nt	i	3482	0	-7	2
CSc1ncnc2c1ncn2CCCN1CCN(Cc2cccc3ccccc23)CC1	nt	-1	2906	0	-1	-4
Cn1c(CN2CCCC2)nc2cc(NC(=O)c3ccc(Cl)cc3)ccc21	1	2	3884	1	-6	0
CC(=O)Nc1ccc(S(=O)(=O)N2CCOCC2)cc1	-3	i	21279*	2	-2	4
CCOC(=O)CCCCC(=O)c1[nH]c(=O)[nH]c1C[n+]1ccc(C)cc1	3	i	4458	0	-3	-2
Cc1cc(Br)ccc1OCC(=O)N(Cc1nc(-c2ccccc2)no1)C(C)C	-6	0	20443*	1	0	-1
CC(C)CCNC(=O)CN(CCN1CCOCC1)C(=O)Cn1nnc(-c2ccc(F)cc2)n1	5	2	22983*	-2	-1	-1
COc1cccc(N2CCN(C(=O)C3C4C=CC5(CN(Cc6ccccc6Cl)C(=O)C35)O4)CC2)c1 (stereo not given)	16	-1	23129*	-1	-2	1
O=C(COc1ccccc1)NC(=S)Nc1cccc2c(O)cccc12	nt	-3	3835	0	-5	3
O=C(CCS(=O)(=O)Cc1ccc(Cl)cc1)NCCCN1CCOCC1	8	0	23981*	0	-1	-1
CCCS(=O)(=O)NCc1cn2cccc(C)c2n1	-2	0	9905	-2	-3	-16
CC1(C)CC(=O)C2=C(C1)N(Cc1ccc(F)cc1)C(=O)C2(NC(=O)c1cccnc1)C(F)(F)F (stereo not given)	-9	-2	20986*	?	-1	1
C=CCc1c(C)nc2cc(-c3ccc(C)cc3)[nH]n2c1=O	-12	-1	3332	-4	3	?
